Experimental data taken from PubChem BioAssay (NCATS).
Inconclusive results are not listed. This is one part of the list. Calls of active or inactive are those of the source. Unless noted, the call rests on the fitted dose curve; in most records, active means well fitted curve in the direction sought with a large enough effect; inconclusive means small, poorly fitted or top-dose-only effect, or another doubt; inactive means no such curve, though single readings can be large; an effect the other way counts as inactive or inconclusive.

Tests used:
[1] = qHTS Assay for Identification of Small Molecule Inducers of Hypoxia Response (AID 2120; active means well fitted curve in the direction sought with a large enough effect in the signal ratio, with a control signal flat, not every such curve was filed as active; the % refers to the signal ratio)
Method in brief: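 ME-180 HRE-bla cells plated in Opti-MEM/0.5% dialyzed FBS, rested 4-5 h, then dosed with compound titrations by pin tool. After 17 h at 37 degrees C, CCF4 dye loaded 2.5 h at RT; 460/530 nm ratio gave %Activity and AC50.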

[2] = target: Ferritin light chain (Equus caballus) (UniProt P02791); assay: qHTS Validation Assay for Identification of Novel General Anesthetics (AID 2323); further: series mostly up to about 77 µM
Ferritin light chain (Equus caballus), sequence (P02791 2-175 limits assumed): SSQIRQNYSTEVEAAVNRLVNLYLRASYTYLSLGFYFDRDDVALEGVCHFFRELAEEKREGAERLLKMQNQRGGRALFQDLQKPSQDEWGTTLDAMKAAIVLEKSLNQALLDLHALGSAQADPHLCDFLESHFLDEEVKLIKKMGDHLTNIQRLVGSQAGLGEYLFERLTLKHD
Method in brief: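 Apoferritin from horse spleen (10 uM) was mixed with 1-aminoanthracene at 50% saturation in PBS, then compounds were added. After 10 min at room temperature, fluorescence was read (ex 380 nm, em 535 nm) and normalized to free-probe and complex controls.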

[3] = target: ATP-dependent DNA helicase Q1 (Homo sapiens) (UniProt P46063); assay: qHTS Validation Assay for Inhibitors of RecQ-Like Dna Helicase 1 (RECQ1) (AID 2353)
Method in brief: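 50 nM RECQ1T1 preincubated 15 min with compound in Tris pH 8.0 buffer with MgCl2, DTT, Tween-20 and 2.5 ug/ml poly(dI-dC); started with 200 nM TAMRA/BHQ-2 forked duplex and 2 mM ATP. Unwinding read as fluorescence (525/598 nm), two reads 2 h apart.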

[4] = target: RecQ-like DNA helicase BLM (Homo sapiens) (UniProt P54132); assay: qHTS Validation Assay for Inhibitors of Bloom's syndrome helicase (BLM) (AID 2364)
RecQ-like DNA helicase BLM (Homo sapiens), sequence (P54132 whole entry, looked up): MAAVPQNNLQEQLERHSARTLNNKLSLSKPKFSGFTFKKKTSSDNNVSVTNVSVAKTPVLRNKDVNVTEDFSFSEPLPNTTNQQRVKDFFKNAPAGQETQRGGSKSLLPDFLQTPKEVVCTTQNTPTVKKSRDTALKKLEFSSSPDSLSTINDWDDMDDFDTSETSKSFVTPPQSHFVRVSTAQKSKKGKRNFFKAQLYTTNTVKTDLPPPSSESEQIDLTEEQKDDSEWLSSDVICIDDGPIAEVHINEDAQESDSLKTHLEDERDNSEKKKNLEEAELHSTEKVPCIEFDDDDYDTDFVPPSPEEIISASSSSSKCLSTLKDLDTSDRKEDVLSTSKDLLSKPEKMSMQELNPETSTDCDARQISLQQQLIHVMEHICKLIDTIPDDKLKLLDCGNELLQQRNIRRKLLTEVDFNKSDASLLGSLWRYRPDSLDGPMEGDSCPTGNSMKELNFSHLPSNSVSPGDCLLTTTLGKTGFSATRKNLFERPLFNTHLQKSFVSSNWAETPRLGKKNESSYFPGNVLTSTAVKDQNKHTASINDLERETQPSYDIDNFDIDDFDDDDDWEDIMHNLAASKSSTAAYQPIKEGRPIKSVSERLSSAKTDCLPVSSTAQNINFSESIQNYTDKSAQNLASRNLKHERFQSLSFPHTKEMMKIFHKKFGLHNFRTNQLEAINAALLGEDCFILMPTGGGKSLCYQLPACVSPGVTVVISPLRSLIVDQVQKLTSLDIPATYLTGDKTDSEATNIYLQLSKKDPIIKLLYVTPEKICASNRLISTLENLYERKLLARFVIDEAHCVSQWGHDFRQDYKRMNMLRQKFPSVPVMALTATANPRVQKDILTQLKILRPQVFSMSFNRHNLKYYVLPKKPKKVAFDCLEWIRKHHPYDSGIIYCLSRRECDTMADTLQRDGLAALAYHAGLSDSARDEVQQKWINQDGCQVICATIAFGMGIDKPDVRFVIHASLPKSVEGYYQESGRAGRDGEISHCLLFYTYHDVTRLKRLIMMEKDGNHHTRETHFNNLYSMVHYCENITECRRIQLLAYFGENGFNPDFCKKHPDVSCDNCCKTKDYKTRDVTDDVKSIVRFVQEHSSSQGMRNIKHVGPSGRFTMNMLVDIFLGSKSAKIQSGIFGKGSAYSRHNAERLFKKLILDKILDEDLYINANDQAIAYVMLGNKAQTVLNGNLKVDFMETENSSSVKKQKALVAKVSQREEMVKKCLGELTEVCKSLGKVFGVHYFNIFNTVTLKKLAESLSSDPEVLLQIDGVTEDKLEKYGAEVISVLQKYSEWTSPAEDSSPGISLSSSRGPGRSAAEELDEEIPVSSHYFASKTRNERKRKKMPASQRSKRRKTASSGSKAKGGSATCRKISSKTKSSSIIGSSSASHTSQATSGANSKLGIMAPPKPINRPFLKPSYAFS
Method in brief: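 50 nM BLM preincubated 15 min at room temperature with compound in pH 8.0 Tris buffer containing 2.5 ug/ml poly(dI-dC); started with 200 nM TAMRA/BHQ-2 forked duplex and 2 mM ATP (final). Unwinding read as TAMRA fluorescence increase, two reads 2 h apart.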

[5] = Cytometric Cell-Based qHTS for Inhibitors of the mTORC1 Signaling Pathway in MEF (Tsc2-/-, p53-/-) Cells (AID 2660);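 further: percent of cells above a phospho-rpS6 to PI ratio cutoff in each well; series mostly up to about 38 µM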
Method in brief: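 Readout: Alexa-488 phospho-rpS6 (Ser235/236) intensity divided by PI intensity, thresholded against 7.5 nM rapamycin wells and reported as % positive cells. PI cell count served as the viability measure. Compound exposure was 24 hrs at 37 degree Celsius.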

[6] = High Content Imaging Cell-Based qHTS for Inhibitors of the mTORC1 Signaling Pathway in MEF (Tsc2-/-, p53-/-) Cells (AID 2666);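 further: percent of cells scored positive for phospho-rpS6 Ser235/236 immunostaining by imaging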
Method in brief: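 Phospho-rpS6 (Ser235/236) immunofluorescence, normalized and scored as % positive cells using rapamycin and DMSO controls, was read in empty-vector Tsc2-/-, p53-/- MEFs after 24 h compound exposure at 37 C; propidium iodide counted cells.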

[7] = High Content Imaging Cell-Based qHTS for Inhibitors of the mTORC1 Signaling Pathway in MEF Cells (AID 2667);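 further: Tsc2-/- p53-/- MEFs stably re-expressing wild-type Tsc2 exposed 24 h; series mostly up to about 38 µM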
Method in brief: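 WT MEFs (Tsc2-/-, p53-/- re-expressing Tsc2), in DMEM + 10% FBS, were treated with compound for 24 h at 37 C. Cells were then fixed and stained for phospho-rpS6 Ser235/236 with propidium iodide as cell count. Values are % positive cells, with thresholds set against rapamycin-treated cells.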

[8] = Cytometry Cell-Based qHTS for Inhibitors of the mTORC1 Signaling Pathway in MEF cells (AID 2668);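 further: Tsc2-/- p53-/- mouse embryonic fibroblasts stably re-expressing wild-type Tsc2; percent cells positive for phospho-rpS6 Ser235/236 relative to propidium iodide stain; series mostly up to about 38 µM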
Method in brief: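 Pathway inhibition in WT Tsc2-rescued Tsc2-/-, p53-/- MEFs is measured as the Alexa-488 phospho-rpS6 to propidium iodide intensity ratio after 24 hrs of compound at 37 degree Celsius. PI-stained cell number gives viability.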

[9] = Validation screen for inhibitors of Lassa infection (AID 463096; calls by dose curve)
[10] = Validation screen for small molecules that induce DNA re-replication in MCF 10A normal breast cells (AID 463097); further: nearly all actives have a fitted effect of over 60% in size
Method in brief: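 DNA re-replication was detected as a rise in nuclei with elevated Hoechst fluorescence after a 48 hr compound exposure of MCF 10A cells at 37 C.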

[11] = target: Ubiquitin carboxyl-terminal hydrolase 2 (Homo sapiens) (UniProt O75604); assay: qHTS Validation Assay for Inhibitors of Ubiquitin-specific Protease USP2a Using CHOP2 as the Reporter (AID 463106)
Ubiquitin carboxyl-terminal hydrolase 2 (Homo sapiens), sequence (O75604 whole entry, looked up): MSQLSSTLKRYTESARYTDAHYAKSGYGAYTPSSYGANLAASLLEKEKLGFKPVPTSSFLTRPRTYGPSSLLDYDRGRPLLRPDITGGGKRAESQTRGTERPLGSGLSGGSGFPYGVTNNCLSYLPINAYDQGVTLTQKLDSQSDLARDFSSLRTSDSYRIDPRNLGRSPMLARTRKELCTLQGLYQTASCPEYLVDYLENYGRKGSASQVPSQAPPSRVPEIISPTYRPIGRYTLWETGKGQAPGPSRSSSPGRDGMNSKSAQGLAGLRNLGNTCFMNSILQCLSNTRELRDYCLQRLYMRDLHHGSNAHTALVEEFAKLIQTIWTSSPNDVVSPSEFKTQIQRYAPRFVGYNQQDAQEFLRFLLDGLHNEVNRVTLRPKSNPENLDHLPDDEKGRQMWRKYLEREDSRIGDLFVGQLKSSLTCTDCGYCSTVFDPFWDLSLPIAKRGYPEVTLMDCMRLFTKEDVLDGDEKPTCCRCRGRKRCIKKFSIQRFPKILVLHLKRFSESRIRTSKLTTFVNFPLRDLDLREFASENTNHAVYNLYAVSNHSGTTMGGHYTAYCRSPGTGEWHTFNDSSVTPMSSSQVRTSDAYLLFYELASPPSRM
Method in brief: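 USP2 core (10 nM final) was preincubated with compound 30 min at RT in pH 8.0 Tris/CaCl2/beta-ME/CHAPS buffer. Ub-CHOP2 and reporter substrate (25 nM final each) were then added, with fluorescence (Ex 485/Em 531) read after 60 min. Data were normalized to NEM full inhibition and fitted to concentration-response curves.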

[12] = target: DNA polymerase III PolC-type (Bacillus subtilis (strain 168)) (UniProt P13267); assay: qHTS Validation Assay for the Inhibitors of DNA Replication in Gram-Positive Bacteria (AID 485295);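 further: reconstituted holoenzyme with PolC plus beta clamp SSB and primase; PicoGreen fluorescence of double-stranded DNA made on primed circular M13 template; series mostly up to about 57 µM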
DNA polymerase III PolC-type (Bacillus subtilis (strain 168)), sequence (P13267 whole entry, looked up): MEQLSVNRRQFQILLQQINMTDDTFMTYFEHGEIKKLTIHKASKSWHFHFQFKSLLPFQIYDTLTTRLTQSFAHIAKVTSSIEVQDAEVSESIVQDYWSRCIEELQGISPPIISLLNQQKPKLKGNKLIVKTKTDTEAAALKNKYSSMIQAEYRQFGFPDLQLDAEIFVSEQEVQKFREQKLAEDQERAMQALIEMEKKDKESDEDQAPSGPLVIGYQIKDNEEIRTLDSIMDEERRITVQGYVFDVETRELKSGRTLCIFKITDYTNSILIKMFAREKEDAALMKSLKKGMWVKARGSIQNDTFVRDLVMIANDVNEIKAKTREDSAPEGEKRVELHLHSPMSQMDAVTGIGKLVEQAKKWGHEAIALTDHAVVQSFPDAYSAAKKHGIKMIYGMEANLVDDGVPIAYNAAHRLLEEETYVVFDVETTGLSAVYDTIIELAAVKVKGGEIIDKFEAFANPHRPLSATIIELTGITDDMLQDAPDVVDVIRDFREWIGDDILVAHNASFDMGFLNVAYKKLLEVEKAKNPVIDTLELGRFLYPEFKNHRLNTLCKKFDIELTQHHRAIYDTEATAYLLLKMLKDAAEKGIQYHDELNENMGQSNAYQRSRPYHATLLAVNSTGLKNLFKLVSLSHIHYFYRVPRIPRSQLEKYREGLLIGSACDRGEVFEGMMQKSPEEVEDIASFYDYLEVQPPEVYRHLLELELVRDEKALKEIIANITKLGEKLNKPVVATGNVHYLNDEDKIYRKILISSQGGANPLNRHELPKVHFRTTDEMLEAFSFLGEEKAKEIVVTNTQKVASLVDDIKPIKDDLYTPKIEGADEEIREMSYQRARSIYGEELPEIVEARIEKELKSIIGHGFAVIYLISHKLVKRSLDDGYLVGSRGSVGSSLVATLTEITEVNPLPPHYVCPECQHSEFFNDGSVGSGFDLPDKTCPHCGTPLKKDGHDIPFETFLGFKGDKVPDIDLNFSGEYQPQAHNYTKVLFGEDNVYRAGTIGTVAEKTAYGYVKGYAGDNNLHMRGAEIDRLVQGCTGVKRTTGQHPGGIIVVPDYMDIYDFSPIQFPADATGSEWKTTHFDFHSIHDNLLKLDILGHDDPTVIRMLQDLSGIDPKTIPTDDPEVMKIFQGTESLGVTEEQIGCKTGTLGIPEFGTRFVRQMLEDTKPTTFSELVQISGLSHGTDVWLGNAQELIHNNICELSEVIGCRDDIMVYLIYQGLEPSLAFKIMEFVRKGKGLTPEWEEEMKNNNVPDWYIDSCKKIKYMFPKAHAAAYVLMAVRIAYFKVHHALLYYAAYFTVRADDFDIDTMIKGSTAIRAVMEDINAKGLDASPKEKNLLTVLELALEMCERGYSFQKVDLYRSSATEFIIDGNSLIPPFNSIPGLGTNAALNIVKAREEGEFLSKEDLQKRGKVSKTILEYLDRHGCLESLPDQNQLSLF
Method in brief: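 Primed replication of single-stranded M13Gori by a four-protein B. subtilis holoenzyme is measured at room temperature. Double-stranded product is quantified by PicoGreen fluorescence after an EDTA stop; inhibition is scaled between DMSO and EDTA controls.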

[13] = qHTS Validation Assay to Find Inhibitors of Chronic Active B-Cell Receptor Signaling (AID 485345; active means well fitted curve in the direction sought with a large enough effect in the main read-out, with a control signal flat, not every such curve was filed as active)
Method in brief: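 TMD8 ABC-DLBCL cells stably carrying doxycycline-inducible IkappaBalpha–green luciferase fusion plus unfused red luciferase; compounds 46 uM to 3 nM, 4 h at 37C with doxycycline. Corrected green/red luminescence ratio normalized to 10 uM MG-132 and basal cell wells; curves fitted.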

[14] = target: Beta-2 adrenergic receptor (Homo sapiens) (UniProt P07550); assay: qHTS validation assay of beta-arrestin-biased ligands of beta2-adrenergic receptor (AID 485366)
Beta-2 adrenergic receptor (Homo sapiens), sequence (P07550 whole entry, looked up): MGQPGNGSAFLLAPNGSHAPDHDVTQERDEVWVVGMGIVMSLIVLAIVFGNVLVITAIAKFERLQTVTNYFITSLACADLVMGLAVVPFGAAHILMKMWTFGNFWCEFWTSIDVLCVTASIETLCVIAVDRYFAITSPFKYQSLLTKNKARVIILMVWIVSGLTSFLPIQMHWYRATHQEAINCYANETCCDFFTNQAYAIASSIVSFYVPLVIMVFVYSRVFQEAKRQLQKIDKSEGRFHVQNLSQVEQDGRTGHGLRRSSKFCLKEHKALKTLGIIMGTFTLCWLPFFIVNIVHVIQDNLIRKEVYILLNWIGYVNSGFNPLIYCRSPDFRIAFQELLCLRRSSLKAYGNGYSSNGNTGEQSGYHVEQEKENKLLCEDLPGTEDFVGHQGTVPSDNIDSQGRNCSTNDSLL
Method in brief: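 Tango cells (recombinant beta2-AR with recombinant beta-arrestin; recruitment releases tTA driving luciferase) were treated with compounds titrated up to 46 microM for 18 hr at 37 degrees C. Luminescence gave %Activity, and concentration-response curves were curve-classified.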

[15] = target: ATP-dependent 6-phosphofructokinase (Trypanosoma brucei brucei) (UniProt O15648); assay: qHTS Validation Assay to Find Inhibitors of T. brucei phosphofructokinase (AID 485368)
ATP-dependent 6-phosphofructokinase (Trypanosoma brucei brucei), sequence (O15648 whole entry, looked up): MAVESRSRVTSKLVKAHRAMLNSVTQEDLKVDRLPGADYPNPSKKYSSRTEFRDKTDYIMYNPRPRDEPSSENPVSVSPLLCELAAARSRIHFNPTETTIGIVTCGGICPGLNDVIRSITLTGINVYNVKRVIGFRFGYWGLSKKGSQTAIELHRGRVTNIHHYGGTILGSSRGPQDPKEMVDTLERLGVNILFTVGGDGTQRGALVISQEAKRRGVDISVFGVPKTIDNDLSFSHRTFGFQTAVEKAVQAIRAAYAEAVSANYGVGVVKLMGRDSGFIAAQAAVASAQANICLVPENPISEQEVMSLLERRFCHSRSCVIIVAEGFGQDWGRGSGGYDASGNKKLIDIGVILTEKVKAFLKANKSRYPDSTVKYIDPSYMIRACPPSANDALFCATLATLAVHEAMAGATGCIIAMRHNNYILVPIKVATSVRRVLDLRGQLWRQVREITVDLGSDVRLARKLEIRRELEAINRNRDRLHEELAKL
Method in brief: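 Compounds (up to 57 uM, titration series) were pinned into substrate buffer, then 1.25 nM PFK added; after 45 min at room temperature, ADP product was quantified by ADP-Glo luminescence and concentration-response curves fitted.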

[16] = Quantitative high throughput screen for delayed death inhibitors of the malarial parasite plastid, 96 hour incubation (AID 488745);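 further: luciferase-expressing P. falciparum in erythrocytes at 2% hematocrit and 0.1% parasitemia; series mostly up to about 29 µM; nearly all actives have a fitted effect of over 70% in size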
Method in brief: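 Infected erythrocytes were added to compound in Albumax-supplemented RPMI 1640 at 0.1% parasitemia and 2% hematocrit (final), incubated 96 h at 37 C under 5% CO2, then luciferase reagent was added and luminescence measured.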

[17] = Quantitative high throughput screen for delayed death inhibitors of the malarial parasite plastid, 48 hour incubation (AID 488752); further: nearly all actives have a fitted effect of over 65% in size
Method in brief: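 Readout is firefly luciferase luminescence from a reporter integrated into the parasite genome, with lower signal taken as inhibited growth. Infected red cells (0.1% parasitemia, 2% hematocrit final) are cultured with compound for one 48 h cycle at 37 C.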

[18] = target: Tumor susceptibility gene 101 protein (Homo sapiens) (UniProt Q99816); assay: qHTS Validation Assay for Iinhibitors of HIV-1 Budding by Blocking the Interaction of PTAP/TSG101 (AID 485342; calls by dose curve)
Tumor susceptibility gene 101 protein (Homo sapiens), sequence (Q99816 whole entry, looked up, the tested form may be a part): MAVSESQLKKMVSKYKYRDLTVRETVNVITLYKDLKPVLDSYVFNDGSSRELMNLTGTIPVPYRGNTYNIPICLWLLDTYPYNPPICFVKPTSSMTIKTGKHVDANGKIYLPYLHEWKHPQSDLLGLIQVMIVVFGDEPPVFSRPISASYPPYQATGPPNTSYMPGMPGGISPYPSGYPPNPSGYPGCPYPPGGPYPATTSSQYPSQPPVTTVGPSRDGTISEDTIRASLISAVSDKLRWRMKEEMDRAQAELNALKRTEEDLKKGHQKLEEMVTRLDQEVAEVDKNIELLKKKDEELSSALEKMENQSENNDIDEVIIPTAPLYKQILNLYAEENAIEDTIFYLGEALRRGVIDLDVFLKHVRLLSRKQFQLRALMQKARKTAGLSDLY
Method in brief: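 Fluorescence anisotropy measured PTAP-Tsg101 interaction. Final concentrations were 10 uM protein domain and 50 nM labeled peptide, equilibrated 20 min at room temperature.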

[19] = target: Endonuclease 4 (Escherichia coli (strain K12)) (UniProt P0A6C1); assay: Counterscreen for APE1 Inhibitors: qHTS Assay for Inhibitors of Endonuclease IV (AID 2565)
Method in brief: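 E. coli EndoIV at 2 nM final, preincubated 15 min at room temperature with compound, then 50 nM TAMRA/BHQ-2 THF abasic-site duplex added. Buffer: 50 mM Tris-HCl pH 7.5, 50 mM NaCl, 2 mM MgCl2, 1 mM DTT, 0.01% Tween-20. Kinetic fluorescence increase, third minus first read.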

[20] = target: DNA repair nuclease/redox regulator APEX1 (Homo sapiens) (UniProt P27695); assay: Confirmation qHTS Assay for Inhibitors of the Human Apurinic/apyrimidinic Endonuclease 1 (APE1) (AID 2572);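 further: fluorescence gain from purified APE1 cutting a TAMRA/BHQ-2 THF abasic duplex; nearly all actives have a fitted effect of over 30% in size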
Method in brief: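 Enzyme preincubated 15 min at room temperature with compound; reaction started with 50 nM final double-stranded THF abasic-site substrate (5'-TAMRA, 3'-BHQ-2). Fluorescence read kinetically (525/598 nm); third-minus-first read difference gives reaction progress.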

Measured: Potency

S=C=S
inactive: [1]

CCCCCl
inactive: [1]

O=CC=O
inactive: [1]

C=CCN=C=S
inactive: [1]

C[C@]12CCC(=O)C[C@@H]1CC[C@@H]1[C@@H]2CC[C@]2(C)[C@@H](O)CC[C@@H]12
inactive: [1]

NCCc1ccc(S(=O)(=O)F)cc1
not listed: [1] | [18] | [19] | [20]
inactive: all other assays above

CC(C)Nc1ccc(Nc2ccccc2)cc1
inactive: [1]

Clc1ccccc1Cl
inactive: [1]

CN(C(=O)Cc1ccc(Cl)c(Cl)c1)C(CN1CCCC1)c1cccc(OCC(=O)O)c1 (stereo not given)
not listed: [1] | [13] | [19] | [20]
inactive: all other assays above

[O]=[Cd]
inactive: [1]

O=Cc1ccco1
inactive: [1]

NCCc1c[nH]c2ccc(C(N)=O)cc12
not listed: [1] | [8] | [19] | [20]
inactive: all other assays above

CC(=O)NBr
not listed: [1] | [8] | [13]
inactive: all other assays above

Oc1cc(Cl)c(Cl)cc1Cl
inactive: [1]

C[C@@H]1O[C@H](C[N+](C)(C)C)CS1
not listed: [1] | [13] | [16] | [19] | [20]
inactive: all other assays above

CN1CCc2cccc(Cl)c2CC1
not listed: [1] | [15] | [18] | [19] | [20]
inactive: all other assays above

C#CCN[C@H](C)Cc1ccccc1
not listed: [1] | [13] | [18] | [19] | [20]
inactive: all other assays above
